PubChem BioAssay AID1626 (SRMLSC, 2009)
In all, about 220,000 compounds went through this assay and about 2,000 (0.91%) were called active. Another 2% or so got no clear call; they are omitted. These entries were drawn from the full list. Entries with a potency or affinity are not part of this list. Values without a mark were called inactive. No stated cut-off is given here; in the data, inconclusive means inhibition above about 80% without an active follow-up result; inactive means below that; test concentration not stated here.

Assay: M. tuberculosis H37Rv growth inhibitors, H37Rv strain (AID 1626);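 further: bacteria incubated seven days before Alamar blue readout; 0% = bacteria only wells and 100% = bacteria with antibiotic wells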
Settings: hits give high values, concentration not given here

| Structure (SMILES) | inhibition [%] |
| --- | --- |
| COc1ccc(C(=O)C2CCCN(Cc3ccc4nonc4c3)C2)c(OC)c1 (stereo unspecified) | 4.61 |
| CC(C)NC(=O)NC(=O)CSc1ccccc1F | 8.25 |
| Nc1[nH]ncc1-c1ccccc1 | 48.5 |
| COc1ccc(-c2cn[nH]c2N)cc1 | 3.3 |
| O=C(NCc1cn2ccsc2n1)c1cccs1 | 2.94 |
| O=C(COC(=O)c1cc(S(=O)(=O)N2CCOCC2)ccc1O)Nc1cc(S(=O)(=O)N2CCCC2)ccc1Cl | -7.64 |
| Cc1cccnc1NC(=O)Nc1ccccc1 | -2.38 |
| Cc1nc(NC(=O)c2ccc(F)cc2)sc1C(=O)Nc1ccc2c(c1)CCC2 | 10.8 |
| Cc1ccc(C(=O)Nc2ccc3c(c2)CCC3)cc1 | 27.7 |
| O=C1CC2(CCCCCC2)Oc2ccc(Cl)cc21 | -6.31 |
| COc1cccc(-c2cc(C(=O)NCCN3CCOCC3)no2)c1 | 0.49 |
| COc1ccc(NC(=S)NCCCN2CCOCC2)cc1 | -0.5 |
| Cc1ccccc1OCc1nc(-c2ccc(NC(=O)c3ccco3)cc2)no1 | 19.3 |
| CCCc1ccc(OCc2nc(-c3ccc(NC(=O)c4cccs4)cc3)no2)cc1 | 15.6 |
| Cc1ccc(-n2c(-c3ccncc3)n[nH]c2=S)cc1 | -9.92 |
| Cc1cc2oc(C(=O)N(Cc3cccs3)C3CCS(=O)(=O)C3)cc(=O)c2cc1Cl (stereo unspecified) | 0.6 |
| O=C(NCCc1ccccc1)C1CCN(Cc2ccccc2F)CC1 | 0.69 |
| CCCSc1nnc(Cn2c(=O)sc3ccccc32)n1C | 3.51 |
| CCOC(=O)c1c(NC(=O)C2COc3ccccc3O2)sc(C(C)=O)c1C (stereo unspecified) | -3.37 |
| Cc1ccc(OCC(=O)Nc2sc3c(c2C#N)CC(C)(C)NC3(C)C)cc1 | 10.1 |
| CC1(C)Cc2c(sc(NC(=O)COc3ccccc3)c2C#N)C(C)(C)N1 | -3.34 |
| CCOC(=O)c1c(NC(=O)C2COc3ccccc3O2)sc(C)c1C (stereo unspecified) | -3.73 |
| CCOC(=O)c1cc2occc2n1CCCN1C(=O)c2ccccc2C1=O | -1.25 |

| Structure (SMILES) | inhibition [%] |
| --- | --- |
| CCc1cc2ccc(OC)cc2nc1SCC(=O)NNC(C)=O | 2.9 |
| CC(=O)N(NC(N)=O)C(C)CC(=O)C1C(C)C=CCC1(C)C (stereo unspecified) | -4.41 |
| CC(c1nnnn1C(C)(C)C)N(Cc1cccnc1)Cc1ccccc1Cl (stereo unspecified) | 11.3 |
| O=C(Cc1cc(=O)[nH][nH]1)N/N=C/c1ccccc1Cl | 0.78 |
| O=[N+]([O-])c1ccc(/C=N/N/C(=N/c2ccccn2)c2ccccn2)cc1 | 6.35 |
| O=C(COc1ccccc1[N+](=O)[O-])N/N=C/c1ccc(O)c([N+](=O)[O-])c1 | -1.06 |
| C=CCNC(=S)NNC(=O)c1ccc(=O)n(Cc2ccc(Cl)cc2Cl)c1 | 2.51 |
| COC(=O)/C(=C1/Oc2ccc(C)cc2S1)C(F)(F)F | 1.01 |
| COC(=O)/C(=C1/Oc2ccc(C(C)(C)C)cc2S1)C(F)(F)F | -3.79 |
| CCCCCn1c(=O)[nH]c2cc(C(=O)NCCN(CC)CC)ccc2c1=O | 2.41 |
| Cc1cc2cc(C)c(SCC(=O)NCc3ccco3)nc2cc1C | 2.4 |
| COC(=O)CCCC[C@H]1SC[C@H]2NC(=O)N[C@]21O | -9.41 |
| COc1ccc(Cl)cc1C(=O)Nc1ccc(NC(=O)C(C)C)cc1 | 6.21 |
| Cc1ccc(S(=O)(=O)n2c([N+](=O)[O-])cnc2C)c(C)c1C | 2.51 |
| CC(=O)c1sc(NC(=O)c2cc3c(C)nn(-c4ccccc4)c3s2)nc1C | -3.28 |
| Cc1nn(-c2ccccc2)c2sc(C(=O)O)cc12 | -2.71 |
| C/C=C/c1ccc(OCC(=O)OCC)c(OC)c1 | 78.2 |
| Cc1ccc(Nc2nc(COC(=O)COc3ccc(C=O)cc3)cs2)cc1 | -1.49 |
| Cc1occc1-c1n[nH]c(=S)n1C | -11.2 |
| NC(=O)C1CCN(C(=O)C2c3ccccc3C(=O)N3CCc4ccccc4C23)CC1 (stereo unspecified) | 1.51 |
| COc1ccccc1N1CCN(c2ncc(C(=O)N3CCN(c4cccc(Cl)c4)CC3)c3ccccc23)CC1 | 95 |
| COc1cccc(-c2nn(C)c3sc(C(=O)N4CCN(c5ccccn5)CC4)cc23)c1 | 60 |
| Cn1nc(-c2ccc(Cl)cc2)c2cc(C(=O)N3CCN(c4ccccc4)CC3)sc21 | 7.8 |
